# From PubChem BioAssay (EPA / NIEHS)
# Inconclusive results are not listed. The source holds several records for some structures; these can differ, active in one and inactive in another. Activity calls are given as the source filed them. Rule for the calls, unless noted: active = hit-call score of the fitted dose curve at least 0.9, where 1 is the maximum; inconclusive = response in the unintended direction; inactive = score below 0.9.
# Tests used:
# [1] = TOX21_p53_BLA_p2_viability: Viability Assessment in the Tox21 HCT-116 p53 Agonism Beta-lactamase Assay, Phase 2 (AID 2283591);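 note: compound exposure lasted 16 h at 37 °C; actives lower the ATP signal meaning cytotoxicity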
# Method in brief: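 HCT116 p53-bla cells, 4000/well, dosed after 5 h plating (217-fold dilution of DMSO stocks) and incubated 16 h at 37C. Viability taken as cellular ATP by CellTiter-Glo luminescence after 30 min RT; signal loss marks cytotoxicity.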
# [2] = TOX21_p53_BLA_p3_viability: Viability Assessment in the Tox21 HCT-116 p53 Agonism Beta-lactamase Assay, Phase 3 (AID 2283593);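 note: cells exposed to compound for 16 h before reading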
# Method in brief: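 HCT116 cells, 4000/well, dosed 5 h after plating by pin transfer (217-fold dilution from DMSO stock) and incubated 16 h at 37C, 5% CO2. Viability read as ATP luminescence with CellTiter-Glo after 30 min at room temperature.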
# [3] = molecular target: Cellular tumor antigen p53 (Homo sapiens) (UniProt P04637); assay: TOX21_p53_BLA_p3_ratio: Tox21 HCT-116 p53 Agonism Beta-lactamase Assay, Ratio, Phase 3 (AID 2283596)
# Sequence of Cellular tumor antigen p53 (Homo sapiens) (P04637 whole entry, looked up): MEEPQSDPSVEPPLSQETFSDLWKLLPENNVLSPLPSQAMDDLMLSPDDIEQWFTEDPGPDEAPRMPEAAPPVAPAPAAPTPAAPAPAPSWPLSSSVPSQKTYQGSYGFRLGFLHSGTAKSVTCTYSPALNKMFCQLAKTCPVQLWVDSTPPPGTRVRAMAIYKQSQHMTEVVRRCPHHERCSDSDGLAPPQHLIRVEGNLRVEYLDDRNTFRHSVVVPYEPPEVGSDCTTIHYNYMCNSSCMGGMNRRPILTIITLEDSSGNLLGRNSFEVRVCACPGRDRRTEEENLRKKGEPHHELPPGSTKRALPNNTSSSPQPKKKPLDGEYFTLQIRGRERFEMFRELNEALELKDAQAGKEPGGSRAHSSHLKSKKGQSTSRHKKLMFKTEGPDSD
# Method in brief: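 HCT116 p53-bla cells (4000/well) given compound in DMSO (217-fold dilution) after 5 h, incubated 16 h at 37C. CCF4-AM substrate 2 h at room temperature; 460/530 nm emission ratio, gain fitted against DMSO.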
# [4] = TOX21_p53_BLA_p5_viability: Viability Assessment in the Tox21 HCT-116 p53 Agonism Beta-lactamase Assay, Phase 5 (AID 2283600)
# Method in brief: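 After the 460/530 nm beta-lactamase measurement, the wells received an ATP-detection luciferase reagent; signal was read 30 min later at RT. Compound treatment lasted 16 h on cells pre-incubated 5 h post-seeding.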
# [5] = molecular target: Cellular tumor antigen p53 (Homo sapiens) (UniProt P04637); assay: TOX21_p53_BLA_p5_ratio: Tox21 HCT-116 p53 Agonism Beta-lactamase Assay, Ratio, Phase 5 (AID 2283599)
# Method in brief: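 HCT-116 p53-bla cells (4000/well) plated 5 h, dosed with compound (217-fold DMSO dilution) for 16 h at 37 C; CCF4-AM substrate 2 h at room temperature. Activity is the 460/530 nm emission ratio (405 nm excitation), fitted in gain-of-signal direction versus DMSO.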
# [6] = molecular target: Cellular tumor antigen p53 (Homo sapiens) (UniProt P04637); assay: TOX21_p53_BLA_p4_ratio: Tox21 HCT-116 p53 Agonism Beta-lactamase Assay, Ratio, Phase 4 (AID 2283601)
# Method in brief: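 HCT-116 p53 beta-lactamase reporter cells (4000/well) preincubated 5 h, then compound (217-fold dilution of DMSO stock) for 16 h at 37C. CCF4-AM substrate added 2 h at room temperature; 460/530 nm emission ratio fitted upward versus DMSO.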
# [7] = TOX21_p53_BLA_p4_viability: Viability Assessment in the Tox21 HCT-116 p53 Agonism Beta-lactamase Assay, Phase 4 (AID 2283597);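 note: hits lower the luminescence signal meaning cytotoxicity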
# Method in brief: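 Following a 16 h exposure at 37C, the treated HCT116 wells were first read for the FRET ratio. They were then lysed with CellTiter-Glo, and ATP luminescence was recorded after 30 min at room temperature.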
# [8] = CCTE_Harrill_HTTr_Viability_MCF7: CCTE's 6-hour Cell Viability Assessment for the High-Throughput Transcriptomics (HTTr) Platform, in MCF-7 cells cultured in DMEM + 10% fetal bovine serum, Harrill Lab (AID 2284010; active = hit-call score of the fitted dose curve at least 0.9, where 1 is the maximum; inactive = score below 0.9)
# Method in brief: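 MCF-7 cells in DMEM + 10% FBS, 384-well, exposed 6 h to an eight-point dilution series. Membrane integrity scored by high-content imaging of propidium iodide exclusion; bidirectional fit versus DMSO.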
# [9] = CCTE_Harrill_HTTr_CellCount_MCF7: CCTE's Cell Proliferation Assessment for the High-Throughput Transcriptomics (HTTr) Platform, Harrill Lab (AID 2284012);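 note: cells exposed to compound for six hours; intended direction is loss of nuclei count meaning fewer cells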
# Method in brief: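 MCF7 cells exposed 6 hours to an eight-point dilution series; Hoechst-stained nuclei counted by high-content imaging. Bidirectional curve fitting against DMSO baseline.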
# [10] = TAMU_PeakParms_SingleDonor1434_Chronotropy: Texas A&M University (TAMU) 1.5-hr Human Induced Pluripotent Stem Cell (iPSC)-derived Cardiomyocytes Calcium (Ca+2) Flux Assay for Cardiotoxicity: Chronotropy (changes in peak frequency) (AID 2284217; active = hit-call score of the fitted dose curve at least 0.9, where 1 is the maximum; inactive = score below 0.9); conditions: actives raise or lower the signal
# Method in brief: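 iPSC-derived cardiomyocytes (single donor 1434) dosed at 0.2, 1, 10 and 100 uM in 0.5% DMSO for 1.5 h at 37C; Ca2+ dye fluorescence gave average beat frequency. Zero-beat points removed; bidirectional fit versus DMSO, POD as EC05.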
# [11] = TAMU_HCS_1.5hr_SingleDonor1434_Cytotoxicity: Cytotoxicity Assessment using High-content Screening (HCS) Fluorescent Imaging for the Texas A&M University (TAMU) 1.5-hr Human Induced Pluripotent Stem Cell (iPSC)-derived Cardiotoxicity Assay (AID 2284234)
# Method in brief: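 Human iPSC-derived cardiomyocytes dosed at 0.2, 1, 10, 100 uM final (0.5% DMSO) for 90 min at 37 C. Hoechst 33342-stained nuclei counted by 10x high-content imaging; POD is EC10, a 10% drop in total cell count versus DMSO.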
# [12] = TAMU_PeakParms_SingleDonor1434_QT: Texas A&M University (TAMU) 1.5-hr Human Induced Pluripotent Stem Cell (iPSC)-derived Cardiomyocytes Calcium (Ca+2) Flux Assay for Cardiotoxicity: QT (decay-rise ratio) (AID 2284235)
# Method in brief: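 iPSC-derived cardiomyocytes (single donor 1434) dosed at 0.2, 1, 10, 100 uM final in 0.5% DMSO, 90 min at 37C. Ca2+ flux fluorescence decay/rise ratio; EC05 (5% increase versus DMSO) as POD, excluding beat-arrest and severe-notch data.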
# [13] = TAMU_PeakParms_SingleDonor1434_Asystole: Texas A&M University (TAMU) 1.5-hr Human Induced Pluripotent Stem Cell (iPSC)-derived Cardiomyocytes Calcium (Ca+2) Flux Assay for Cardiotoxicity: Asystole (quiescence of beating) (AID 2284328)
# Method in brief: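 Donor 1434 iPSC-cardiomyocytes exposed 90 min at 37C, 5% CO2, to 0.2, 1, 10 and 100 uM in 0.5% DMSO. Ca2+ dye fluorescence gave average peak frequency; POD is EC95, a 95% beat-rate drop versus controls.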
# [14] = CCTE_Harrill_HTTr_Apoptosis_MCF7: CCTE's 6-hour Apoptosis Assessment for the High-Throughput Transcriptomics (HTTr) Platform, in MCF-7 cells cultured in DMEM + 10% fetal bovine serum, Harrill Lab (AID 2284011; active = hit-call score of the fitted dose curve at least 0.9, where 1 is the maximum; inactive = score below 0.9)
# Method in brief: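 High-content imaging of CellEvent Caspase 3/7 Green signal follows a six-hour exposure, with eight concentrations per chemical. MCF-7 cells grown in DMEM plus 10% fetal bovine serum; activity fitted in both directions against DMSO.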
structure (smiles),measurement,setting,value
[O]=[Mo](=[O])=[O],outcome,[1],inactive
same,outcome,[2],inactive
same,outcome,[3],inactive
same,outcome,[4],inactive
O=C(O)C(Cc1cc(I)c(O)c(I)c1)c1ccccc1 (configuration not stated),outcome,[1],inactive
same,outcome,[2],inactive
same,outcome,[3],inactive
same,outcome,[5],inactive
same,outcome,[6],inactive
NC(Cc1ccc(Cl)cc1)C(=O)O (configuration not stated),outcome,[1],inactive
same,outcome,[2],inactive
same,outcome,[3],inactive
same,outcome,[6],inactive
c1ccncc1,outcome,[1],inactive
same,outcome,[2],inactive
same,outcome,[7],inactive
same,outcome,[5],inactive
same,outcome,[4],inactive
same,outcome,[6],inactive
CC(=O)SC[C@@H](Cc1ccccc1)C(=O)NCC(=O)OCc1ccccc1,outcome,[1],inactive
same,outcome,[2],inactive
same,outcome,[7],inactive
same,outcome,[5],inactive
same,outcome,[4],inactive
same,outcome,[6],inactive
O=C(NC1CCN(CCc2c[nH]c3ccccc23)CC1)c1ccccc1,outcome,[1],inactive
same,outcome,[2],inactive
same,outcome,[3],inactive
same,outcome,[6],inactive
COC(=O)[C@H]1[C@H]2C[C@@H]3c4[nH]c5cc(OC)ccc5c4CCN3C[C@H]2C[C@H](OC)[C@@H]1OC,outcome,[1],inactive
same,outcome,[2],inactive
same,outcome,[7],inactive
same,outcome,[5],inactive
OCCN(CCO)CCN(CCO)CCO,outcome,[1],inactive
same,outcome,[2],inactive
same,outcome,[7],inactive
same,outcome,[5],inactive
same,outcome,[4],inactive
NCCCC[C@H](NC(=O)[C@@H]1CCCN1C(=O)[C@@H]1CSSC[C@H](N)C(=O)N[C@@H](Cc2ccccc2)C(=O)N[C@@H](Cc2ccccc2)C(=O)N[C@@H](CCC(N)=O)C(=O)N[C@@H](CC(N)=O)C(=O)N1)C(=O)NCC(N)=O,outcome,[1],inactive
same,outcome,[2],inactive
same,outcome,[7],inactive
same,outcome,[5],inactive
same,outcome,[4],inactive
same,outcome,[6],inactive
CCN1CCOCC1,outcome,[1],inactive
same,outcome,[2],inactive
same,outcome,[7],inactive
same,outcome,[5],inactive
same,outcome,[4],inactive
COc1ccc(CCN(C)CCCC(C#N)(c2ccc(OC)c(OC)c2)C(C)C)cc1OC (configuration not stated),outcome,[1],inactive
same,outcome,[2],inactive
same,AC50,[7],39.2 µM (active)
same,outcome,[7],inactive
same,outcome,[4],inactive
same,outcome,[8],inactive
same,outcome,[9],inactive
same,outcome,[10],inactive
same,outcome,[11],inactive
same,outcome,[12],inactive
same,outcome,[13],inactive
O=S(O)CNc1ccc(S(=O)(=O)c2ccc(NCS(=O)O)cc2)cc1,outcome,[1],inactive
same,outcome,[2],inactive
same,outcome,[3],inactive
same,outcome,[4],inactive
Nc1c(CC(=O)O)cccc1C(=O)c1ccc(Br)cc1,outcome,[1],inactive
same,outcome,[2],inactive
same,outcome,[3],inactive
same,outcome,[8],inactive
same,outcome,[14],inactive
NC(=O)CCCCC1CCSS1 (configuration not stated),outcome,[1],inactive
same,outcome,[2],inactive
same,outcome,[7],inactive
same,outcome,[5],inactive
NC[C@H]1O[C@H](O[C@H]2[C@H](O)[C@@H](O[C@H]3O[C@H](CO)[C@@H](O)[C@H](N)[C@H]3O)[C@H](N)C[C@@H]2N)[C@H](N)C[C@@H]1O,outcome,[1],inactive
same,outcome,[2],inactive
same,outcome,[3],inactive
same,outcome,[5],inactive
same,outcome,[6],inactive
Cc1ccc(C(=O)O)cc1,outcome,[1],inactive
same,outcome,[2],inactive
same,outcome,[7],inactive
same,outcome,[5],inactive
same,outcome,[4],inactive
CC(C(O)c1ccc(O)cc1)N1CCC(Cc2ccccc2)CC1 (configuration not stated),outcome,[1],inactive
same,outcome,[2],inactive
same,outcome,[7],inactive
same,outcome,[5],inactive
Oc1cc2c(cc1O)[C@H]1c3ccc(O)c(O)c3OC[C@@]1(O)C2,outcome,[1],inactive
same,outcome,[2],inactive
same,outcome,[7],inactive
CC(C)=CCCC(C)=CC=NO,outcome,[1],inactive
same,outcome,[2],inactive
same,outcome,[7],inactive
COCC(=O)Nc1c(I)c(C(=O)NCC(O)CO)c(I)c(C(=O)N(C)CC(O)CO)c1I (configuration not stated),outcome,[1],inactive
same,outcome,[2],inactive
same,outcome,[3],inactive
same,outcome,[4],inactive
same,outcome,[6],inactive
OCCOCC#CCOCCO,outcome,[1],inactive
same,outcome,[2],inactive
same,outcome,[3],inactive
same,outcome,[4],inactive
same,outcome,[6],inactive
CC(N)C(=O)OC(C)(C)Cc1ccc(Cl)cc1 (configuration not stated),outcome,[1],inactive
same,outcome,[2],inactive
same,outcome,[3],inactive
same,outcome,[4],inactive
same,outcome,[6],inactive
Nc1nc2c(c(=O)[nH]1)N(C=O)C(CNc1ccc(C(=O)N[C@@H](CCC(=O)O)C(=O)O)cc1)CN2 (some centres not stated),outcome,[1],inactive
same,outcome,[2],inactive
same,outcome,[3],inactive
same,outcome,[5],inactive
same,outcome,[6],inactive
CCCCCCCCCCCCCCCCCCOCCO,outcome,[1],inactive
same,outcome,[2],inactive
same,outcome,[7],inactive
same,outcome,[5],inactive
same,outcome,[4],inactive
CCC(COC(=O)CCS)(COC(=O)CCS)COC(=O)CCS,outcome,[1],inactive
same,outcome,[2],inactive
same,AC50,[3],72.1 µM (active)
same,outcome,[4],inactive
CN(C)C/C=C(/c1ccc(Br)cc1)c1cccnc1,outcome,[1],inactive
same,outcome,[2],inactive
same,outcome,[7],inactive
same,outcome,[5],inactive
same,outcome,[4],inactive
same,outcome,[6],inactive
c1ccc(CC2=NCCN2)cc1,outcome,[1],inactive
same,outcome,[2],inactive
same,outcome,[7],inactive
same,outcome,[5],inactive
CC(O)[C@@H]1NC(=O)[C@H](CCCCN)NC(=O)[C@@H](Cc2c[nH]c3ccccc23)NC(=O)[C@H](Cc2ccccc2)NC(=O)[C@@H](NC(=O)[C@H](N)Cc2ccccc2)CSSC[C@@H](C(=O)N[C@H](CO)[C@@H](C)O)NC1=O (some centres not stated),outcome,[1],inactive
same,outcome,[2],inactive
same,outcome,[7],inactive
same,outcome,[5],inactive
Cc1ccccc1CNc1ncnc2c1ncn2[C@@H]1O[C@H](CO)[C@@H](O)[C@H]1O,outcome,[1],inactive
same,outcome,[2],inactive
same,outcome,[7],inactive
same,outcome,[5],inactive
same,outcome,[4],inactive
same,outcome,[6],inactive
O=C1O[C@H]2[C@H](O)[C@@H]1OC(O)[C@H]2O (some centres not stated),outcome,[1],inactive
same,outcome,[2],inactive
same,outcome,[7],inactive
same,outcome,[4],inactive
same,outcome,[6],inactive
O=C(CCCN1CCC(O)(c2cccc(C(F)(F)F)c2)CC1)c1ccc(F)cc1,outcome,[1],inactive
same,outcome,[2],inactive
same,outcome,[7],inactive
same,outcome,[4],inactive
same,outcome,[6],inactive
